# Results published in PubChem BioAssay.
# Where “and” joins values, the source holds several entries; their conditions need not be identical. Equal values may be shown once. Calls of active or inactive are those of the source. Unless noted, how the calls were made is not given here.
# Assays:
# [1] = system: Wnt5a (protein binding on small-molecule microarray); assay: small molecules binding Wnt5a protein – biophysical, small-molecule microarray, 635/667 nm fluorescence, primary screen (AID 1142); settings: 635 nm fluorescence, higher = more signal;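 further: fluorescence read at 667 nm with signal to noise per printed feature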
# [2] = ATP-based viability of Huh7 replicon cells – cell-based, CellTiter-Glo luminescence, basal, 48 h, cytotoxicity control for HCV replication inhibitor project, primary screen (AID 1143); settings: higher = more signal, called active from +8 up or from −8 down;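 further: Huh7 hepatoma cells carrying a hepatitis C replication reporter with no stimulus; test concentration not given here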
# [3] = Pseudomonas biofilm growth suppression – PAO1 strain, BacTiter-Glo luminescence, LB-PBS, primary screen (AID 1144); settings: P. aeruginosa PAO1 biofilm, 12 h, higher = more signal
# [4] = basal CRE-LacZ reporter activity in PC12 – cell-based, unstimulated, primary screen (AID 1145); settings: no forskolin, luminescence, 4.5 h, higher = more signal, called active from +8 up or from −8 down
# [5] = forskolin-driven CRE-LacZ activity in PC12 – cell-based, CRE-LacZ reporter, forskolin-stimulated, primary screen (AID 1146); settings: luminescence, 4.5 h, higher = more signal, called active from +8 up or from −8 down;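 further: PC12 cells with 6xCRE LacZ reporter stimulated by forskolin 10 µM; beta-galactosidase reporter signal reflecting CREB driven transcription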
# [6] = molecular target: Streptavidin (Streptomyces avidinii) (UniProt P22629); assay: compounds binding control protein streptavidin – biophysical, small-molecule microarray, 635/667 nm fluorescence, artefact control for SMM compound annotation, primary screen (AID 1147); settings: higher = more signal;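 further: signal reflects streptavidin binding to arrayed compounds as a control protein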
# Sequence of Streptavidin (Streptomyces avidinii) (P22629 whole entry, looked up): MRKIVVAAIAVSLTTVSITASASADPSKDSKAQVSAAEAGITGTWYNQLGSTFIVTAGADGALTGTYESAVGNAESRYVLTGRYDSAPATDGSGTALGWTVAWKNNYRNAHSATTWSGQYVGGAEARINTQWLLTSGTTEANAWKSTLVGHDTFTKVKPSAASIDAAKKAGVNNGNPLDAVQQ
# [7] = probe aInhba binding on compound microarray – biochemical, small-molecule microarray, 635/667 nm fluorescence, primary screen (AID 1148); settings: higher = more signal;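 further: score merges 667nm spot fluorescence with signal-to-noise for antibody binding to printed compounds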
# Torsin-1A (Homo sapiens) [8] = molecular target: Torsin-1A (Homo sapiens) (UniProt O14656); assay: TOR1A wild-type binding on microarray – cell lysate, small-molecule microarray, lysate, 635/667 nm, primary screen (AID 1149); settings: COS7 hTOR1A-WT lysate, 635 nm fluorescence, higher = more signal
# Sequence of Torsin-1A (Homo sapiens) (O14656 whole entry, looked up): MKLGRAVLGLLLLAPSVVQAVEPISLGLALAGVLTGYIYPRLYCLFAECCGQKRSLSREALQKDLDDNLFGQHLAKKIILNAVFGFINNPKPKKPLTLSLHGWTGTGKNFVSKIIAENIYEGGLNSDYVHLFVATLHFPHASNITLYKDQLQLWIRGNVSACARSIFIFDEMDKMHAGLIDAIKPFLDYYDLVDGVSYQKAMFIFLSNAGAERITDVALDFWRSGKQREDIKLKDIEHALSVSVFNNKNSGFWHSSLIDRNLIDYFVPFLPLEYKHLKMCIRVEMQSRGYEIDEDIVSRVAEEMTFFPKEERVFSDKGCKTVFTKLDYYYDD
# Torsin-1A (Homo sapiens) [9] = molecular target: Torsin-1A (Homo sapiens) (UniProt O14656); assay: torsin A mutant lysate binding on microarrays – cell lysate, small-molecule microarray, COS7 lysate, 635/667 nm fluorescence, primary screen (AID 1150); settings: COS7 hTOR1A mutant lysate, 635 nm fluorescence, higher = more signal;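 further: score pools 667 nm emission and signal to noise measuring lysate protein binding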
# [10] = system: Sonic hedgehog protein (Shh); assay: Sonic hedgehog microarray binding compounds – biochemical, small-molecule microarray, 635/667 nm fluorescence, primary screen (AID 1151); settings: 635 nm fluorescence, higher = more signal;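 further: Shh protein binding to compounds spotted on small-molecule microarray slides; score combines spot fluorescence intensity with signal-to-noise across triplicate slides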
# [11] = optical density shifts of acrAB sulA E. coli – strain DRC41, OD650, 48 h, E. coli filamentation inducer project, primary screen (AID 1152); settings: higher = more signal, called active from +8 up or from −8 down;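 further: E. coli MC1000 strain DRC41 lacking acrAB efflux pump and sulA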
# [12] = probe aLefty1 binding on compound microarray – biochemical, small-molecule microarray, 635/667 nm fluorescence, primary screen (AID 1153); settings: higher = more signal;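 further: score merges spot fluorescence with signal-to-noise ratio from the scanned slide images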
# [13] = plasmodial surface anion channel blockers, osmotic lysis – cell-based, P. falciparum Indochina, OD700, 1 h, primary screen (AID 1154); settings: P. falciparum Indochina infected RBC osmotic lysis, higher = more signal, called active from +8 up or from −8 down
# [14] = plasmodial surface anion channel blockers, osmotic lysis – cell-based, P. falciparum Indochina, OD700, 2 h, primary screen (AID 1155);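 further: lysis reports solute entry through the parasite surface anion channel PSAC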; settings: P. falciparum Indochina infected erythrocytes, higher = more signal, called active from +8 up or from −8 down
# [15] = changes in parasitized red cell lysis, either direction – P. falciparum Indochina, OD700, 3 h, PSAC antagonist project, primary screen (AID 1156); settings: P. falciparum-infected erythrocytes, osmotic lysis, higher = more signal, called active from +8 up or from −8 down
# [16] = plasmodial surface anion channel blockers, osmotic lysis – cell-based, P. falciparum Indochina, OD700, 18 h, primary screen (AID 1157); settings: P. falciparum Indochina infected erythrocytes, osmotic lysis OD700, 18 h; higher = more signal, called active from +8 up or from −8 down
# [17] = S6 kinase pathway phospho-S6 level changes – cell-based, A549, cytoblot, luminescence, serum-stimulated, primary screen (AID 1158); settings: 5 h, higher = more signal;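 further: serum-stimulated A549 lung adenocarcinoma cells; signal is phosphorylated S6 detected by cytoblot immunostaining with HRP secondary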
# [18] = molecular target: NADPH oxidase 2 (Homo sapiens) (UniProt P04839); assay: compounds shifting NOX2 Amplex Red fluorescence – cell-based, HEK293-NOX2, PMA-stimulated, NOX inhibitor project, primary screen (AID 1159); settings: 45 min, higher = more signal, called active from +8 up or from −8 down; further: test concentration not given here
# Sequence of NADPH oxidase 2 (Homo sapiens) (P04839 whole entry, looked up): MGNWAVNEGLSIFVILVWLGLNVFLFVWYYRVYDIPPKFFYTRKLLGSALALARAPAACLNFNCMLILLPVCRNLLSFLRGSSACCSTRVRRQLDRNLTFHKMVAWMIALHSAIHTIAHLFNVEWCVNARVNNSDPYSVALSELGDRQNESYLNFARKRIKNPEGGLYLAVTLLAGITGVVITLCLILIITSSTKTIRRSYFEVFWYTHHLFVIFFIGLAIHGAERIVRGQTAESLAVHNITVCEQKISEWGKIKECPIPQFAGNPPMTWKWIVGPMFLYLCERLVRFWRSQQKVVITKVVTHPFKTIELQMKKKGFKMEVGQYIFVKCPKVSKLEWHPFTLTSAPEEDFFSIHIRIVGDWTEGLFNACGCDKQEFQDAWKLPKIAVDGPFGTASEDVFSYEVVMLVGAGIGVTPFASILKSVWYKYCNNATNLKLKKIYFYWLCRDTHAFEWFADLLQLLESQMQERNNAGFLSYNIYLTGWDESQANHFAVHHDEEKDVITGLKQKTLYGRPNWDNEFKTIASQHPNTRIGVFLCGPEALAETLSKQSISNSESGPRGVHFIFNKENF
# [19] = molecular target: NADPH oxidase 4 (Homo sapiens) (UniProt Q9NPH5); assay: compounds shifting NOX4 Amplex Red fluorescence – cell-based, HEK293-NOX4, tetracycline-induced, NOX inhibitor project, primary screen (AID 1160); settings: HEK293-NOX4, Amplex Red H2O2 fluorescence, 45 min; higher = more signal, called active from +8 up or from −8 down
# Sequence of NADPH oxidase 4 (Homo sapiens) (Q9NPH5 whole entry, looked up): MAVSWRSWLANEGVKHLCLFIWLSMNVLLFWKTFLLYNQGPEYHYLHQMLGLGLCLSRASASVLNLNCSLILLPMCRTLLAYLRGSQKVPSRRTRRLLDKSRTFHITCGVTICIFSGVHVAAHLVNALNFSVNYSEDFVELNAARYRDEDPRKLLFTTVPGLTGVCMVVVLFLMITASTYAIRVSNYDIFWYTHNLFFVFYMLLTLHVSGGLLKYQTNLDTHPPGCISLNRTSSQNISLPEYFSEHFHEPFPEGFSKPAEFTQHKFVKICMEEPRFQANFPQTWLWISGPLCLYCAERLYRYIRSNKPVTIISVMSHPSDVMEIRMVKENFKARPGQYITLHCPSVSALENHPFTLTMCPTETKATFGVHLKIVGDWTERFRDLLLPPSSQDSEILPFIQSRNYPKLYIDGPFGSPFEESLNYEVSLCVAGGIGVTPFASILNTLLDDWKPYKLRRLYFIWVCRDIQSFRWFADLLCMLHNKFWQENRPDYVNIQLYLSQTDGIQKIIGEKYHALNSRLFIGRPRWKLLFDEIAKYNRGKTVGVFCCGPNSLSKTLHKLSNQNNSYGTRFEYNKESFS
# [20] = molecular target: NADPH oxidase 5 (Homo sapiens) (UniProt Q96PH1); assay: compounds shifting NOX5 Amplex Red fluorescence – cell-based, HEK293-NOX5, NOX inhibitor project, primary screen (AID 1161); settings: HEK293-NOX5, ionomycin, 45 min, higher = more signal
# Sequence of NADPH oxidase 5 (Homo sapiens) (Q96PH1 whole entry, looked up): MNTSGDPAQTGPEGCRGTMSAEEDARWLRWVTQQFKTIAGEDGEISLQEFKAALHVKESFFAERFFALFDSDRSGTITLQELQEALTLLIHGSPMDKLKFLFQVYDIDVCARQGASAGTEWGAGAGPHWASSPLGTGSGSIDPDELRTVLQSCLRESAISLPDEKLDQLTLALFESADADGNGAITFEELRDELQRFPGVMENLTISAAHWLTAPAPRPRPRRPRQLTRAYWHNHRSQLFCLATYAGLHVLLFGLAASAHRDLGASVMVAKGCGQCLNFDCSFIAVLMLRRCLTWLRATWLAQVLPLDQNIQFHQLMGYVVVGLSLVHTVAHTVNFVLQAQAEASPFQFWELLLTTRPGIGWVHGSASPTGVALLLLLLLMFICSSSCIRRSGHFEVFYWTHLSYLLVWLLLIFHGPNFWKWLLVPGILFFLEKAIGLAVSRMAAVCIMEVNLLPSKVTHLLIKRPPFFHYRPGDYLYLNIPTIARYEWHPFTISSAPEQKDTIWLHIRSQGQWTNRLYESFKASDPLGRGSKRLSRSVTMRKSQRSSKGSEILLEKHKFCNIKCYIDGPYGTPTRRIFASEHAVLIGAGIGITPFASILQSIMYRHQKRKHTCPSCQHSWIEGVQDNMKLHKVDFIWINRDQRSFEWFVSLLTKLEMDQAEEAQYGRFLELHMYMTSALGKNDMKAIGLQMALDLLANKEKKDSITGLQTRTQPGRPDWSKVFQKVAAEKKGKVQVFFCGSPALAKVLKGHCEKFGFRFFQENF
SMILES,composite z-score [1],z-score [2],z-score [3],z-score [4],z-score [5],composite z-score [6],composite z-score [7],composite z-score (Torsin-1A (Homo sapiens) [8]),composite z-score (Torsin-1A (Homo sapiens) [9]),composite z-score [10],z-score [11],composite z-score [12],z-score [13],z-score [14],z-score [15],z-score [16],z-score [17],z-score [18],z-score [19],z-score [20]
C=CC[C@@H](O)c1ccc(OCCO)cc1,-0.0578 and -0.579,-0.924 (inactive) and -0.105 (inactive),0.517 (inactive) and -0.242 (inactive),-0.431 (inactive) and 0.772 (inactive),-0.613 (inactive) and -0.949 (inactive),-1.47 and -0.878,-0.259 and -0.153,0.588 and -3.38,0.479 and -2.42,0.0925 and -0.262,1.23 (inactive) and 1.38 (inactive),-0.259 and -0.191,3.24 (inactive) and 1.36 (inactive),-0.971 (inactive) and -1.24 (inactive),-0.904 (inactive) and -0.902 (inactive),-2.02 (inactive) and -2.07 (inactive),2.74 and 0.965,-0.976 (inactive) and -0.495 (inactive),-0.354 (inactive) and -0.393 (inactive),-1.22 and -0.2
COC(=O)C1=C(C)N(Cc2ccccc2)[C@]23O[C@](C(=O)OC)(C(=O)N2[C@@H]1c1ccccc1)[C@H]1CCCC(=O)[C@H]13,0.04 and -0.0686,-3.29 (inactive) and -2.24 (inactive),-0.375 (inactive) and -1.01 (inactive),0.563 (inactive) and 2.64 (inactive),-0.771 (inactive) and -0.693 (inactive),0.3,0.114 and -0.018,0.165 and 0.434,0.815 and 0.262,0.396 and 0.436,0.0211 (inactive) and -0.587 (inactive),-0.0559 and 0.101,1.12 (inactive) and 0.466 (inactive),0.314 (inactive) and 0.0982 (inactive),0.0988 (inactive) and 0.882 (inactive),0.0037 (inactive) and -1.37 (inactive),-0.0731 and 2.28,-2.97 (inactive) and -0.233 (inactive),0.743 (inactive) and 0.178 (inactive),0.244 and -0.624
C[C@@H](ON=C1[C@H]2CCn3c(=O)n(-c4ccccc4)c(=O)n3[C@H]2[C@H](O)[C@@H]2O[C@H]12)c1cn([C@H](CO)Cc2ccccc2)nn1,-0.174,1.13 (inactive),0.867 (inactive),-0.157 (inactive),1.45 (inactive),0.0375,-0.0313,0.185,0.199,0.403,0.328 (inactive),-0.049,0.508 (inactive),0.461 (inactive),0.373 (inactive),0.367 (inactive),0.164,-0.622 (inactive),-0.268 (inactive),0.259
C[N+](C)(C)CCCCNC(=O)[C@@H]1C[C@@H]2C(=O)N[C@@H](CCCC[N+](C)(C)C)C(=O)N2[C@@H]1c1cccc(OCCO)c1,1.07 and 0.542,-0.219 (inactive) and 0.0262 (inactive),0.78 (inactive) and -0.351 (inactive),-0.264 (inactive) and 0.692 (inactive),-1.09 (inactive) and -0.277 (inactive),0.0255 and -0.695,-0.05 and -0.0413,2.06 and 0.536,2.17 and 1.72,2.31 and 2.25,0.185 (inactive) and 0.394 (inactive),-0.144 and 0.167,1.5 (inactive) and 1.02 (inactive),0.77 (inactive) and -0.108 (inactive),-1.61 (inactive) and -1.45 (inactive),0.252 (inactive) and -0.0932 (inactive),-0.519 and -0.437,-2.1 (inactive) and -1.99 (inactive),-2.58 (inactive) and -1.13 (inactive),-1.28 and -0.837
COC(=O)C1=C(C)N(Cc2ccccc2)C2=C(C(C)=O)C[C@@](O)(C(=O)OC)C(=O)N2[C@@H]1c1ccccc1,0.491 and 0.0879,-0.451 (inactive) and -1.18 (inactive),-2.16 (inactive),3.35 (inactive) and 4.53 (inactive),-0.711 (inactive) and -0.239 (inactive),-0.192 and -0.271,0.0212 and -0.0136,1.39 and 0.336,1.69 and -0.0069,1.74 and 0.806,0.125 (inactive) and -0.635 (inactive),-0.147 and 0.0732,0.0793 (inactive) and -0.0501 (inactive),-1.13 (inactive) and -0.742 (inactive),0.0531 (inactive) and -0.0986 (inactive),-1.62 (inactive) and -0.838 (inactive),0.268 and 2.46,0.627 (inactive) and 0.462 (inactive),0.993 (inactive) and 0.524 (inactive),1 and 1.04
CO[C@@H]1COC(=O)CC=C[C@H](C)[C@@H](NS(=O)(=O)c2ccc(C)cc2)COC(=O)CC=C[C@@H]1C,0.123 and 0.0913,-0.142 (inactive) and -0.867 (inactive),-0.675 (inactive) and -1.19 (inactive),-0.743 (inactive) and 0.42 (inactive),-0.881 (inactive) and 0.764 (inactive),0.167 and 0.162,-0.159 and -0.179,0.318 and 2.3,0.505 and 1.55,1.43 and 2.1,0.578 (inactive) and 0.567 (inactive),-0.186 and 0.0492,0.614 (inactive) and 0.595 (inactive),0.281 (inactive) and -0.12 (inactive),-0.153 (inactive) and 0.571 (inactive),0.401 (inactive) and 0.367 (inactive),-0.3 and -0.484,0.0381 (inactive) and 0.541 (inactive),0.724 (inactive) and 0.493 (inactive),0.423 and 0.277
CC(C)C(=O)N[C@@H]1CCCN1C(=O)C=Cc1ccccc1,-0.0494,0.135 (inactive),1.06 (inactive),0.56 (inactive),0.685 (inactive),0.504,-0.0216,0.841,0.448,0.605,0.214 (inactive),-0.101,-0.272 (inactive),0.274 (inactive),-0.77 (inactive),-0.241 (inactive),-0.685,-0.457 (inactive),0.53 (inactive),0.434
C[C@@H](c1ccccc1)N1C(=O)[C@H]2[C@H]3[C@H](O)[C@H](O)CC(=O)[C@@H]3CC[C@H]2C1=O,0.314,-0.961 (inactive),0.00582 (inactive),1.25 (inactive),0.488 (inactive),0.192,-0.0791,0.712,0.113,1.04,0.212 (inactive),-0.229,0.207 (inactive),-1.39 (inactive),0.279 (inactive),-1.63 (inactive),0.732,-0.0197 (inactive),0.237 (inactive),0.776
CCOC(=O)C[C@H]1[C@H](OC(=O)c2ccccc2-c2ccccc2)[C@@H](NC(=O)Cc2ccc(OC)cc2)c2cc(OCCCO)ccc2N1C(=O)Cc1ccc(OC)cc1,0.18 and 0.0684,-0.093 (inactive) and -0.267 (inactive),0.0825 (inactive),0.656 (inactive) and 0.671 (inactive),-1.2 (inactive) and 0.454 (inactive),0.325 and -0.401,0.0082 and 0.109,-0.0109 and -0.752,0.24 and 0.161,0.857 and -0.501,2.52 (inactive) and -0.448 (inactive),0.349 and -0.0601,2.32 (inactive) and 2.14 (inactive),-0.672 (inactive) and 0.269 (inactive),0.308 (inactive) and -0.142 (inactive),-1.18 (inactive) and 0.255 (inactive),0.551 and -0.0127,1.61 (inactive) and 0.265 (inactive),-0.904 (inactive) and 0.828 (inactive),1.79 and 0.274
C=CCN(CCCCC)C(=O)C(c1cccs1)N(CCOCCO)C(=O)/C=C\C(=O)O (stereo not given),-0.845 and -0.857,-0.103 (inactive) and -0.0586 (inactive),-1 (inactive) and -1.11 (inactive),-0.0778 (inactive) and -0.35 (inactive),0.941 (inactive) and -0.947 (inactive),-0.986 and -1.14,-0.312 and -0.204,-2.06 and -2.03,-1.74 and -2.07,-0.556 and -0.586,1.53 (inactive) and 1.77 (inactive),-1.26 and -0.239,1.03 (inactive) and 0.0763 (inactive),-1.53 (inactive) and -1.1 (inactive),-0.772 (inactive) and -1.06 (inactive),-1.88 (inactive) and -1.64 (inactive),1.27 and 0.842,-0.224 (inactive) and 0.208 (inactive),-0.617 (inactive) and -0.64 (inactive),-0.366 and 0.183
C[C@@H]1CC[C@H]2C(=O)NC[C@@H](O)CN2[C@H]1c1ccc(Br)cc1,-0.0755 and 0.0111,0.3 (inactive) and 0.139 (inactive),0.721 (inactive) and 0.543 (inactive),0.649 (inactive) and 0.108 (inactive),0.797 (inactive) and 0.187 (inactive),-0.161 and -0.289,-0.0762 and -0.128,0.0335 and 0.266,0.0464 and -0.352,0.264 and -0.0212,-1.08 (inactive) and -0.445 (inactive),-0.426 and -0.017,0.211 (inactive) and -0.0955 (inactive),-0.0378 (inactive) and 0.0974 (inactive),-0.114 (inactive) and -0.125 (inactive),-0.218 (inactive) and 0.0277 (inactive),0.53 and -0.753,-0.807 (inactive) and 0.12 (inactive),0.283 (inactive) and 0.229 (inactive),0.646 and 0.135
